Bioassay records: PubChem BioAssay, The Scripps Research Institute Molecular Screening Center
TbREL1 inh – TbREL1 RNA ligase inhibitors, primary screen, biochemical, FRET fluorescence. RNA-editing ligase 1, mitochondrial (Trypanosoma brucei brucei), P86926. TbREL1 RNA ligation. inhibition, % at 9.66 µM. hit rate 0.49% among 89,000. AID 1117264, 2014;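 active means inhibition above the mean inhibition across all screened compounds plus 3 SD, cut at about 11% in these data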;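 further: 0% = plate median of test wells and 100% = NSC42067 control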
Target sequence (P86926 whole entry, looked up): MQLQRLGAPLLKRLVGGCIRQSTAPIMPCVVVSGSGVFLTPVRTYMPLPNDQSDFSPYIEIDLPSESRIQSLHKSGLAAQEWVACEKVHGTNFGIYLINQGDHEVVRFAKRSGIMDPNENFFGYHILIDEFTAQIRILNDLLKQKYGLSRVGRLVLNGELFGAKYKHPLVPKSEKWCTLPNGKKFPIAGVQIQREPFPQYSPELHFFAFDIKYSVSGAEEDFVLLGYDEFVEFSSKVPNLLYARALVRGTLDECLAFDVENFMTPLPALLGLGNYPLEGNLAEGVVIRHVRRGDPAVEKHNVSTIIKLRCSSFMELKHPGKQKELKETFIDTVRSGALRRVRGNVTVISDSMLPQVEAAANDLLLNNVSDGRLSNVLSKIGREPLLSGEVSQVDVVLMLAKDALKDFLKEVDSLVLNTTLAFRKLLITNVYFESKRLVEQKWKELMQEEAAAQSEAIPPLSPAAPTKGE
TbREL1 conf – TbREL1 RNA ligase inhibitors, confirmation, biochemical, FRET fluorescence, triplicate; shares compounds with TbREL1 inh; inhibition, % at 9.66 µM; AID 1117282, 2014; hit rate 37% among 390; TbREL1 RNA ligation;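 active means mean inhibition across replicates above a set limit taken from the earlier primary screen, cut at about 11% in these data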;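 further: 0% = REL1 with substrate and DMSO and 100% = REL1 plus control inhibitor NSC42067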
* hit, by the source's call. Shown is part of a subset that was picked to be rich in hits.

SMILES | TbREL1 inh | others
CC(C)NC(=O)N(C)C[C@H]1Oc2c(NS(=O)(=O)c3ccccc3)cccc2C(=O)N([C@H](C)CO)C[C@@H]1C | 0
O=C(NC1CCCCN(Cc2ccc(Cl)cc2)C1=O)c1ccc(COc2ccccc2)cc1 (configuration not stated) | 12* | TbREL1 conf=-2
Cc1cc(C)c(OCCCNCc2ccccc2)c(Br)c1 | 15* | TbREL1 conf=15*
CN(C)CCCn1c(SCC(=O)Nc2nccs2)nnc1-c1ccncc1 | 1
CCC(C)CCN1C(N(C)C)=NC[C@@H]1CC(C)C (some centres not stated) | 8
CCOC(=O)N1CCN(C(=O)CN(C)S(=O)(=O)c2ccc3c(c2)c(=O)n(C)c(=O)n3C)CC1 | 0
CC(C)C[C@H](NC1(C(=O)NC2CCCCC2)CCC1)C(=O)NCC(c1ccccc1)c1ccccc1 | -1
Cc1cc(C(=O)N/N=C2\CC(=O)CC(C)(C)C2)c(C)n1-c1ccc(F)cc1 | 0
CC1(C)Cc2c(c(-c3ccccc3)[nH]c(=O)c2C#N)CS1 | 0
CCCS(=O)(=O)N1CCN(C(=O)c2ccccc2F)CC1 | -1
Cc1ccc(OCCN2C(=O)C(=O)c3cc(C)ccc32)cc1 | 12* | TbREL1 conf=5
c1ccc(CCNCCCOc2cccc3ccccc23)cc1 | 12* | TbREL1 conf=10
c1ccc2c(C[C@@H]3CNCCN3CCCCC3CCCCC3)cccc2c1 | 14* | TbREL1 conf=11
NS(=O)(=O)c1cccc(NC(=O)CCc2ccc(S(=O)(=O)N3CCOCC3)cc2)c1 | 4
O=C(NC(C(=O)O)c1ccccc1)c1ccccc1 (configuration not stated) | 1
COC(=O)C1=C(C)N(Cc2ccccc2C(F)(F)F)C(=NCc2ccc(OC)cc2)NC1c1cccc(Cl)c1 (configuration not stated) | 19* | TbREL1 conf=18*
O=C(NCc1ccccc1)OCCN1CCN(Cc2ccccc2)CCC1=O | -3
COC(=O)[C@@H](N[C@H](/C=C/c1ccccc1)[C@@H](O)Cc1ccccc1)c1ccccc1 | -5
COc1ccc(C(C)=O)cc1CC1(C)C(=O)Nc2ccc(-c3cccc(C(F)(F)F)c3)cc21 (configuration not stated) | 2
COc1ccc(C2CC(c3cccs3)=NN2C(=O)COC(=O)c2cncc(Br)c2)cc1OC (configuration not stated) | -1
O=C1CC(N2CCN(S(=O)(=O)c3ccccc3F)CC2)C(=O)N1c1ccccc1F (configuration not stated) | 11* | TbREL1 conf=-3
Nc1cccc(-c2nc3ccc(N)cc3s2)c1 | -1
O=C(c1cc([N+](=O)[O-])cc([N+](=O)[O-])c1)N1CCN(Cc2ccc3c(c2)OCO3)CC1 | -2
O=C(CSc1cccc[n+]1[O-])Nc1ccccc1Oc1ccccc1 | 0
COc1cc(NC(=O)CN2CCN(c3ccccc3F)CC2)cc(OC)c1 | -2
SMILES | TbREL1 inh | others
O=C(O)CSc1nc2ccc(C(=O)c3ccccc3)cc2[nH]1 | 0
Cc1cc(C)nc(SCC(=O)Nc2nccs2)n1 | 0
CCOc1ccc(C(=O)Cc2ccc3oc(C(=O)O)cc3c2)c(O)c1 | -2
CSc1ccccc1NC(=O)CN(C)C(C)C(=O)Nc1ccc(C#N)cc1 (configuration not stated) | 1
COC(=O)c1ccc(N2C(=O)CC(Sc3n[nH]c(C)n3)C2=O)cc1 (configuration not stated) | 3
CCCCn1nnnc1C(c1ccccc1)N1CCN(c2ncccn2)CC1 (configuration not stated) | -1
CCOc1ccc(C2C3=C(Nc4nc(N)[nH]c(=O)c42)c2ccccc2C3=O)cc1 (configuration not stated) | 0
CCn1cnc2cc(NCc3nc4ccccc4n3Cc3ccccc3)ccc21 | -8
COC(=O)c1sccc1NC(=O)c1cccc(OC)c1 | 50* | TbREL1 conf=2
CCCCC[C@H](C)N1C[C@@H](COCc2ccccc2)Oc2cc(N3CC[C@@H](O)C3)ccc2S1(=O)=O | 2
CCOC(=O)Cc1c(C)nc2cc(-c3ccc(C(C)(C)C)cc3)[nH]n2c1=O | -3
CCOC(=O)N1CCN(C(=O)CN(Cc2ccc(Cl)cc2)S(=O)(=O)c2ccc(C)cc2)CC1 | -2
O=C(CCNC(=O)c1ccc(Cl)cc1)Nc1ncccc1O | 19* | TbREL1 conf=1
COC(=O)C1=C(C)N(Cc2ccccc2)C(=O)N[C@H]1c1cccs1 | -1
CC1(C)Cc2c(c(-c3ccco3)[nH]c(=O)c2C#N)CS1 | 15* | TbREL1 conf=4
CN(C)[C@H]1CCN(c2ccc3c(c2)O[C@@H]2CCN(C2)S3(=O)=O)C1 | 1
O=C(N/C(=N\O)c1ccccc1)Nc1ccc(Cl)cc1 | 1
C=CCn1c(CNC(=O)c2ccccc2F)nnc1SCC(=O)NC(C)c1ccccc1 (configuration not stated) | 12* | TbREL1 conf=5
Nc1cc(S(=O)(=O)c2ccc(O)c(N)c2)ccc1O | -2
CC(=O)c1cc(-c2cccc(CO)c2)c(=O)n2c1CCC2 | 11* | TbREL1 conf=0
Cc1ccc(S(=O)(=O)N2CCOC2CNC(=O)C(=O)NCc2ccc(Cl)cc2)cc1 (configuration not stated) | -3
O=C(NCC(=O)N1CCN(C(=O)c2ccco2)CC1)c1cccc(Cl)c1 | 3
Cc1ccccc1NC(=O)CC1SCCNC1=O (configuration not stated) | 3
Cc1cc(NS(=O)(=O)c2ccc(NC(=O)CSc3nnc(-c4ccc(Cl)cc4)n3Cc3ccco3)cc2)nc(C)n1 | -2
CC(=O)Nc1ccc(S(=O)(=O)N2CCN(c3nc(NC4CCCC4)c4ccccc4n3)CC2)cc1 | 7
SMILES | TbREL1 inh | others
COC(=O)C1=C(C)N(Cc2ccc(C(F)(F)F)cc2)C(=NCc2ccc(OC)cc2)NC1c1ccccc1C(F)(F)F (configuration not stated) | 17* | TbREL1 conf=14*
CCc1ccc(OCCNc2cc(N3CCNC(C)C3)ccc2[N+](=O)[O-])cc1 (configuration not stated) | 12* | TbREL1 conf=9
CSc1ccccc1NC(=O)CCc1ccccc1 | -3
CCCCN1C(Nc2ccccc2)=NC[C@@H]1Cc1ccccc1 | 2
CCOc1ccc(N2C(=O)/C(=C\c3ccc(O)c(OC)c3)S(=O)(=O)C2c2cccc([N+](=O)[O-])c2)cc1 (configuration not stated) | -3
Nc1ccc(S(=O)(=O)O)cn1 | 1
Cc1cc(N(C)C)c(C#N)c(=O)[nH]1 | 6
CCOC(=O)c1cccc(NC(=O)c2cncc(Br)c2)c1 | -1
CCN1C(=NCCOC)N[C@@H](c2cccc(C(F)(F)F)c2)C(C(=O)OC)=C1C | 6
COCCNC(=O)C1(C)CCN(C(=O)c2nc(C)oc2C)C1 (configuration not stated) | -1
CCCCNC(=O)C[C@H]1C[C@@]2(C(=O)OC)C(=C[C@H](COCc3ccccc3)O[C@@H]2C)N(Cc2ccccc2)C1=O | 8
CCCCNCCCOc1cc(Cl)ccc1Cl | -1
O=C(CSc1nnc(Cn2c(=O)sc3ccccc32)n1-c1ccccc1)N1CCCC1 | 1
CC1CN(CC(O)COC(c2ccccc2)c2ccccc2)CC(C)O1 (configuration not stated) | 5
O=C(CSc1nnc(-c2ccc(Cl)cc2)n1Cc1ccco1)Nc1ccc(S(=O)(=O)Nc2nccs2)cc1 | 3
O=C(COC(=O)C1CC(=O)N(Cc2ccccc2)C1)Nc1cccc([N+](=O)[O-])c1 (configuration not stated) | -3
COc1ccc(C(CCNCc2ccc(OC(C)C)cc2)c2ccccc2OC)cc1 (configuration not stated) | 15* | TbREL1 conf=19*
Cc1cc(C)cc(NC(=O)CSc2nc3[nH]c(=O)cc(O)c3s2)c1 | -5
CC(=O)Nc1ccc(NC(=O)COC(=O)c2n[nH]c3ccccc23)cc1 | 0
COC(=O)C1=C(C)N(C)C(=NCc2ccccc2)NC1c1ccccc1C(F)(F)F (configuration not stated) | 9
COc1cc2c(cc1OC)C(c1ccc(-c3ccc(Cl)c(Cl)c3)o1)=NCC2 | 14* | TbREL1 conf=24*
